MPTP inh: inhibitors of mitochondrial permeability transition pore | isolated mouse mitochondria, Ca2+ swelling absorbance, 30 min | inhibition, % at 10 µM | actives 1.4% (n = 360,000);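 active means inhibition of 50% or more, scaled per plate between neutral and stimulator controls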;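 further: 0% = DMSO wells given calcium and 100% = 1 mM EGTA wells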
CSC inhib: blocks cancer stem cells; cancer stem cell-like cells viability, luminescence; inhibition, % at 7.5 µM; actives 1.1% (n = 300,000); in the data active means inhibition above about 75%; inconclusive means no clear call, values can overlap the other calls; tested in HMLE shEcad cells
Beta cell apopt: blocks beta cell apoptosis; INS-1E cytokine-induced death, ATP luminescence, 48 h; percent of positive-control rescue, neutral wells zero; protection from apoptosis, % (concentration not given with the values); actives 0.8% (n = 300,000); AID 435005;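 active means Every replicate reaches about 75%, or at least half do and their mean reaches it too, limit read from the data; inconclusive means At least half of replicates reach the limit but their mean does not; inactive means Under half of replicates reach the limit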;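 further: 0% = cytokine-treated negative control wells and 100% = positive control rescue; higher means more ATP so stronger rescue from cytokine killing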
Calb FLC: C. albicans growth modulation with fluconazole; actives 0.57% (n = 300,000); AID 1979; growth inhibition, % (test concentration not listed); C. albicans CaCi-2 (fluconazole-resistant clinical isolate) + fluconazole, Alamar Blue growth, 48 h;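 active means growth inhibition above about 58% in most replicates, limit read from the data, passing the limit was not always enough; inconclusive means exactly half the replicates above a set limit; inactive means most replicates below a set limit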;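 further: all wells also contain fluconazole at 8 µg/ml as a sub-toxic cotreatment; 0% = median of DMSO wells and 100% = median of geldanamycin control wells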
SKKanGAS inh: SKKanGAS growth inhibition; actives 1.3% (n = 300,000); S. pyogenes SKKanGAS, kanamycin growth, BacTiter-Glo, 6 h; inhibition, % at 7.5 µM;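 active means mean replicate score, as percent of positive control median, at least 50; inconclusive means mean below 50 but one replicate at or above 50; inactive means mean and every replicate below 50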;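 further: strain carries kanamycin resistance gene driven by streptokinase promoter and grows in 40 µg/ml kanamycin; loss of luminescence reflects streptokinase promoter inhibition or plain growth inhibition; 0% = median of DMSO wells and 100% = positive control at its reference dose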
Mdm2 MdmX PPI: inhibitors of human Mdm2/MdmX interaction | inhibition, % at 8 µM | SaOS-2 split-luciferase Mdm2/MdmX complementation, luminescence | actives 3% (n = 330,000);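 active means inhibition of at least 50% at 8 µM in the primary screen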
Target sequence (O15151 whole entry, looked up): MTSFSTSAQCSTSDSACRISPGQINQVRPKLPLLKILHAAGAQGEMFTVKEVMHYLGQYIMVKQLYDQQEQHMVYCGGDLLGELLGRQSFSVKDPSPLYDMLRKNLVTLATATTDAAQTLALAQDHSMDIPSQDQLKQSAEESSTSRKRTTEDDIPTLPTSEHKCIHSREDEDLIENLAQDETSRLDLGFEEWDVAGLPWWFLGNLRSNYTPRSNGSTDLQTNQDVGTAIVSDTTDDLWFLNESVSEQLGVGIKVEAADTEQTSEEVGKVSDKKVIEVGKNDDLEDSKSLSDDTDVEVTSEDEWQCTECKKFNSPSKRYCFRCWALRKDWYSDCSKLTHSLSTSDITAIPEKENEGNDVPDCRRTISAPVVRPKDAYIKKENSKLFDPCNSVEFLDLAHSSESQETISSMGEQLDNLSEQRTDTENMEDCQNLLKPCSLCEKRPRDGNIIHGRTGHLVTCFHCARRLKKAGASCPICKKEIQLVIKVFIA
Target sequence (Q00987 whole entry, looked up): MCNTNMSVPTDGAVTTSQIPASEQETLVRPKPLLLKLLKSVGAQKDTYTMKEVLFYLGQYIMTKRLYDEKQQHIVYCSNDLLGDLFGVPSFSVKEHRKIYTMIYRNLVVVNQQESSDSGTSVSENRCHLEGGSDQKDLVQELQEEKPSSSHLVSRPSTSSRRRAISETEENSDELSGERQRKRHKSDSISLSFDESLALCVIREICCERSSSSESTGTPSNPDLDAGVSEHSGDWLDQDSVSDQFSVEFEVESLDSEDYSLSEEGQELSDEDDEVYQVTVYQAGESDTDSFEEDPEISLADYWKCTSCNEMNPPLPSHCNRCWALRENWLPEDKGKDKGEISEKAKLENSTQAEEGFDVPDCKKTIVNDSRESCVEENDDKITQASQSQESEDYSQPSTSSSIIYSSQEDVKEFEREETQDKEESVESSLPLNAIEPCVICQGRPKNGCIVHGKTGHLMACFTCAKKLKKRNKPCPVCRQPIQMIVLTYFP
Mdm2-MdmX conf: human Mdm2/MdmX binding inhibition, confirmed. shares compounds with Mdm2 MdmX PPI. luminescent assay. actives 55% (n = 10,000). AID 489028. inhibition, % at 8 µM; in the data active means inhibition above about 40%
FLuc counter: inhibits full-length luciferase, flagging false Mdm2/MdmX hits | shares compounds with Mdm2 MdmX PPI | SaOS-2 full-length luciferase counterscreen, luminescence | inhibition, % at 8 µM | actives 77% (n = 6,200) | AID 504607;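 active means mean inhibition at 8 µM reaching about 37%, which flags the compound as non-specific, limit read from the data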;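 further: p53-null SaOS-2 cells with luciferase driven by a doxycycline-inducible promoter; compound on cells about two nights before reading with doxycycline added after day one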
Rh123 counter: Rhodamine 123 counter-screen of mitochondrial pore hits; shares compounds with MPTP inh; isolated mitochondria, membrane potential, Rhodamine 123 fluorescence; inhibition, % at 10 µM; actives 78% (n = 5,000); in the data active means inhibition above about 22%;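 further: 0% = DMSO vehicle and 100% = positive control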
MPTP abs DR: dose response confirmation of mitochondrial permeability transition pore inhibitors | IC50, µM | actives 58% (n = 780) | shares compounds with MPTP inh | isolated mitochondria swelling, absorbance; in the data active means IC50 below about 20 µM
MPTP cs DR: MPTP inhibitor counter-screen activity, dose response; IC50, µM; isolated mitochondria counterscreen, fluorescence read-out; shares compounds with MPTP inh; AID 651564; actives 49% (n = 780); in the data active means IC50 below about 80 µM
* = called active by the depositor. Hits are enriched below; roughly 5.4% of the tested compounds scored in any of these assays.

Screening OC(c1cc(C(F)(F)F)nc2c(C(F)(F)F)cccc12)C1CCCCN1 (configuration not stated) returned MPTP inh 92*, CSC inhib 72, Beta cell apopt 45, Mdm2 MdmX PPI 100*, Mdm2-MdmX conf 89*, FLuc counter 36 and Rh123 counter -23.
O=C(Nc1ccc(N2CCOCC2)c(S(=O)(=O)Nc2ccccc2Cl)c1)c1ccc(F)cc1 was read as MPTP inh 4, CSC inhib 32, Beta cell apopt 13 and Mdm2 MdmX PPI 37.
COc1cccc(NC(=O)CN(C)C(=O)COc2ccccc2Cc2ccccc2)c1 was read as MPTP inh -2, CSC inhib 14, Beta cell apopt -3 and Mdm2 MdmX PPI 13.
For Cn1cc(Br)c(C(=O)Nc2sc3c(c2C#N)CCC3)n1 the results were MPTP inh 6, CSC inhib -5, Beta cell apopt -4, Calb FLC -7, SKKanGAS inh -6 and Mdm2 MdmX PPI -23.
`CNC(=O)c1cc(Oc2ccc(NC(=O)Nc3ccc(Cl)c(C(F)(F)F)c3)cc2)ccn1` gave MPTP inh 57*, CSC inhib 124*, Mdm2 MdmX PPI 97*, Mdm2-MdmX conf 89*, FLuc counter 52* and Rh123 counter 46*.
`COc1ccc(NS(=O)(=O)c2ccc(-c3cnc(C4CC4)o3)cc2)cc1OC` gave MPTP inh 92*, CSC inhib 62, Beta cell apopt 93*, Calb FLC -1, SKKanGAS inh -4, Mdm2 MdmX PPI 57*, Mdm2-MdmX conf 56*, FLuc counter 47* and Rh123 counter 93*.
C=CCn1c(C)cc(C(=O)CN2C(=O)NC3(CCCc4ccccc43)C2=O)c1C (configuration not stated) was read as MPTP inh -6, CSC inhib -10, Beta cell apopt -3, Calb FLC 3, SKKanGAS inh 1 and Mdm2 MdmX PPI -34.
Screening CCC(C)NCC(=O)Nc1ccc(-c2nc3cc(NC(=O)CNC(C)CC)ccc3o2)cc1 (configuration not stated) returned MPTP inh 74*, CSC inhib 19, Beta cell apopt -1, Mdm2 MdmX PPI 100*, Mdm2-MdmX conf 42*, FLuc counter 36, Rh123 counter -5, MPTP abs DR 16* and MPTP cs DR 36*.
Screening C=CC[n+]1c(/C=C2\C=Cc3cc(C)ccc3N2CC)ccc2ccccc21 returned MPTP inh 112*, CSC inhib 49, Beta cell apopt 109*, Calb FLC inconclusive, SKKanGAS inh 29, Mdm2 MdmX PPI 85*, Mdm2-MdmX conf 70*, FLuc counter 28 and Rh123 counter 78*.
For Oc1[nH]c2ccccc2c1N=Nc1cccc(Cl)c1 the results were MPTP inh 1, CSC inhib 3, Beta cell apopt 0, Calb FLC -6, SKKanGAS inh 6 and Mdm2 MdmX PPI -90.
For CCCOc1nc2c(c(=O)n(C)c(=O)n2C)n1C the results were MPTP inh -1, CSC inhib -2, Beta cell apopt -3, Calb FLC 4, SKKanGAS inh 1 and Mdm2 MdmX PPI 0.
Screening CCN1CCCC1CNC(=O)c1cc2c(-c3ccc(Cl)cc3)nn(C)c2s1 (configuration not stated) returned MPTP inh 83*, CSC inhib 60, Calb FLC 4, SKKanGAS inh -4, Mdm2 MdmX PPI 65*, Mdm2-MdmX conf 11, Rh123 counter -19, MPTP abs DR 11* and MPTP cs DR >80.
`C(=N\n1cnnc1)/c1ccc(OCc2ccccc2)cc1` gave MPTP inh -1, CSC inhib 4, Beta cell apopt -1, Calb FLC 27, SKKanGAS inh -2 and Mdm2 MdmX PPI 15.
`OCCN1CCN(CC(O)COc2ccc(C34CC5CC(CC(C5)C3)C4)cc2)CC1` (configuration not stated) gave MPTP inh 91*, CSC inhib 112*, Beta cell apopt 47, Calb FLC 25, SKKanGAS inh 19, Mdm2 MdmX PPI 95*, Mdm2-MdmX conf 73*, FLuc counter 22, Rh123 counter -9, MPTP abs DR 4.1* and MPTP cs DR 55*.
For COCc1nc(-c2ccc(-c3ccc(C)cc3)nc2OC)no1 the results were MPTP inh 2, CSC inhib 10, Beta cell apopt -3, Calb FLC inconclusive, SKKanGAS inh 27 and Mdm2 MdmX PPI -46.
NNC(=S)Nc1ccc(S(=O)(=O)N2CCOCC2)cc1 was read as MPTP inh 0, CSC inhib 7, Beta cell apopt 2, Calb FLC 1, SKKanGAS inh 5 and Mdm2 MdmX PPI -11.
Cc1ccc(F)cc1-c1nc(NC(C)C)nc2cc(-c3ccccc3)sc12 was read as MPTP inh -1.
COc1ccc(-c2cc(C(=O)Nc3ccc(C(N)=O)cc3)c3ccccc3n2)cc1OC was read as MPTP inh 2, CSC inhib -1, Beta cell apopt -1, Calb FLC 20, SKKanGAS inh -3 and Mdm2 MdmX PPI 10.
COc1ccc(-c2nc(-c3ccc4c(c3)OCO4)[nH]c2-c2ccc(OC)cc2)cc1 was read as MPTP inh 69*, Beta cell apopt 33, Calb FLC 21, SKKanGAS inh 55*, Mdm2 MdmX PPI 67*, Mdm2-MdmX conf 25 and Rh123 counter 69*.
`Cc1cc(Br)cc(/C=N/NC(=O)c2ccc3c(c2)OCO3)c1O` gave MPTP inh 65*, CSC inhib 84*, Beta cell apopt 88*, Calb FLC 47, SKKanGAS inh 84*, Mdm2 MdmX PPI 68*, Mdm2-MdmX conf 67*, FLuc counter 33 and Rh123 counter 49*.
`O=C(Cc1c(F)c(F)c(F)c(F)c1F)Nc1nc(-c2ccccc2)cs1` gave MPTP inh 54*, CSC inhib 83*, Beta cell apopt 5, Calb FLC -18, SKKanGAS inh 19, Mdm2 MdmX PPI 57*, Mdm2-MdmX conf 39, FLuc counter 84* and Rh123 counter 92*.
Cc1ccc(CSC(Nc2ccc(F)cc2)=C(C#N)C#N)cc1 was read as MPTP inh 95*, CSC inhib 7, Beta cell apopt 117*, Calb FLC 1, SKKanGAS inh 9, Mdm2 MdmX PPI 91*, Mdm2-MdmX conf 92*, FLuc counter 24 and Rh123 counter 93*.

Bioassay records (PubChem BioAssay)
